Values joined by “and” are separate entries in the source; they are usually repeats but may differ in a detail not shown here. Equal entries are not always repeated. Active and inactive are the calls of the source. Cut-off read from the data, not from the text of the source, unless noted: active = inhibition above about 80%; inactive = the rest.
Columns and labels:
[1] = LFS_MB_P medulloblastoma growth inhibition, cell-based, chromothripsis tumors, cisplatin or BGB combos (AID 1671449); details: LFS_MB_P medulloblastoma cells;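 note: cells exposed for 96 hours; 0% = vehicle DMSO and 100% = killing by high DMSO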
[2] = HDN33 neuroblastoma growth inhibition, cell-based, chromothripsis tumors, cisplatin or BGB combos (AID 1671450); details: HDN33 neuroblastoma cells, stronger effect = higher value;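 note: cells exposed to compound for four days; 0% = vehicle DMSO and 100% = cell killing by high DMSO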
[3] = ICB984 medulloblastoma cell growth inhibition, synergistic combos for chromothripsis tumors, cisplatin or BGB combos (AID 1671451; call rule not given here;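 note: cells exposed for 96 hours before readout; 0% = vehicle DMSO and 100% = killing by high DMSO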); details: ICB984 medulloblastoma cells, drug combinations, stronger effect = higher value
[4] = HTB85 osteosarcoma cell growth inhibition, synergistic combos for chromothripsis tumors, BGB or cisplatin IC20 combos (AID 1671453); details: HTB85 osteosarcoma cells, drug combinations, stronger effect = higher value;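 note: cells exposed for 96 hours before readout; 0% = vehicle DMSO and 100% = high DMSO killing control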
[5] = MDA-MB-436 breast carcinoma cell growth inhibition, synergistic combos for chromothripsis tumors, BGB or cisplatin combos (AID 1671458; call rule not given here;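 note: cells exposed for 96 hours; 0% = vehicle DMSO and 100% = killing by high DMSO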); details: MDA-MB-436 breast carcinoma growth inhibition, drug combinations, stronger effect = higher value
[6] = growth inhibition of BT084 medulloblastoma cells, cell-based, ICGC_MB145, cisplatin and BGB IC40 combos (AID 1671461); details: drug combinations, stronger effect = higher value;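 note: cells exposed to drugs for 96 hours; 0% = vehicle DMSO and 100% = high DMSO full killing control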
[7] = growth inhibition of RCMB18 medulloblastoma cells, cell-based, cisplatin and BGB IC40 combos (AID 1671462); details: stronger effect = higher value;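 note: cells exposed to compound for four days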

With `C[C@@H]1CN(CC(=O)Nc2ccc3c(c2)Cc2cccc(-c4cc(=O)cc(N5CCOCC5)o4)c2S3)C[C@H](C)O1` as the compound, how does the inhibition ([1]; measured here: combination with BGB IC20, at 0.005 µM) read?
The inhibition was 12.1% and -26.9%.

What about the inhibition ([1]; measured here: combination with BGB IC40, at 0.005 µM) of the same compound?
The inhibition was 76.1% and -29.5%.

And the inhibition ([1]; measured here: combination with BGB IC40, at 0.05 µM)?
Its inhibition is -11.7% and -51.5%.

And the inhibition ([1]; measured here: combination with cisplatin, at 0.5 µM, stronger effect = higher value)?
Its inhibition is 39.6% and -32.3%.

And the inhibition ([1]; measured here: combination with cisplatin, at 5 µM, stronger effect = higher value)?
The inhibition was -23.3% and -90%.

What about the inhibition ([2]; BGB combo, at 5 µM) of the same compound?
The inhibition was 2.05% and 13.3%.

What about the inhibition ([2]; at 0.5 µM) of the same compound?
The inhibition was -17.5% (inactive) and -12.8% (inactive).

What about the inhibition ([2]; cisplatin combo, at 5 µM) of the same compound?
Its inhibition is -12.4% and 5.9%.

What about the inhibition ([2]; measured here: with BGB IC20 combination, at 0.5 µM) of the same compound?
Its inhibition is -16.8% and -1.93%.

What about the inhibition ([2]; measured here: with cisplatin IC20 combination, at 0.5 µM) of the same compound?
The inhibition was -12.5% and -11.1%.

And the inhibition ([2]; single agent, at 5 µM)?
Its inhibition is -33.9% and 16.4%.

And the inhibition ([3]; BGB IC20 combo, at 0.005 µM)?
The inhibition was 4.72% and 10.1%.

And the inhibition ([3]; BGB IC40 combo, at 0.005 µM)?
Its inhibition is -39.9% and -9.84%.

And the inhibition ([3]; BGB IC40 combo, at 0.05 µM)?
The inhibition was 3.85% and -15.8%.

What about the inhibition ([3]; at 0.5 µM) of the same compound?
Its inhibition is -19.3% (inactive) and -37.2% (inactive).

What about the inhibition ([3]; cisplatin combo, at 0.05 µM) of the same compound?
The inhibition was -0.996% and -20%.

What about the inhibition ([3]; cisplatin combo, at 0.5 µM) of the same compound?
The inhibition was -20.2% and -42.2%.

And the inhibition ([3]; cisplatin combo, at 5 µM)?
Its inhibition is 2.43% and -58.6%.

What about the inhibition ([3]; measured here: 5 uM single agent, at 5 µM) of the same compound?
The inhibition was -28.1% and -5.43%.

What about the inhibition ([4]; at 0.5 µM) of the same compound?
The inhibition was -24.8% (inactive) and -13.9% (inactive).

And the inhibition ([4]; measured here: with BGB IC20, at 0.5 µM)?
Its inhibition is -22.3% and -11.4%.

What about the inhibition ([4]; measured here: with BGB IC20, at 5 µM) of the same compound?
Its inhibition is -3.78% and 16.9%.

And the inhibition ([4]; measured here: with cisplatin IC20, at 0.5 µM)?
Its inhibition is -22.4% and -22.3%.

And the inhibition ([4]; measured here: with cisplatin IC20, at 5 µM)?
The inhibition was 1.95% and -37.3%.

And the inhibition ([4]; single agent, at 5 µM)?
Its inhibition is -2.38% and 8.59%.

And the inhibition ([5]; at 0.5 µM)?
Its inhibition is -6.48% (inactive) and -14.8% (inactive).

What about the inhibition ([5]; measured here: BGB combination, at 0.5 µM) of the same compound?
Its inhibition is -1.79% and -20.6%.

And the inhibition ([5]; measured here: BGB combination, at 5 µM)?
The inhibition was 17.7% and 3.62%.

And the inhibition ([5]; measured here: cisplatin combination, at 0.5 µM)?
The inhibition was -20.7% and -21.7%.

And the inhibition ([5]; measured here: cisplatin combination, at 5 µM)?
The inhibition was 7.96% and -7.31%.

And the inhibition ([6]; at 0.5 µM)?
Its inhibition is -1.92% (inactive) and -6.86% (inactive).

And the inhibition ([6]; cisplatin combination, at 0.5 µM)?
The inhibition was -3.42% and -23.5%.

What about the inhibition ([6]; cisplatin combination, at 5 µM) of the same compound?
Its inhibition is -136% and -3.01%.

And the inhibition ([6]; measured here: BGB IC40 combination 0.05 uM, at 0.05 µM)?
The inhibition was -6.42% and -21%.

And the inhibition ([6]; single agent, at 5 µM)?
Its inhibition is 4.22% and -18.6%.

What about the inhibition ([7]; at 0.5 µM) of the same compound?
The inhibition was 1.57% (inactive) and -21.5% (inactive).

And the inhibition ([7]; cisplatin combo, at 5 µM)?
Its inhibition is -0.721% and -71.8%.

What about the inhibition ([7]; measured here: BGB IC40 combination, at 0.05 µM) of the same compound?
The inhibition was 9.68% and -19.2%.

And the inhibition ([7]; measured here: combination with cisplatin, at 0.5 µM)?
Its inhibition is -13.6% and -9.04%.

What about the inhibition ([7]; single agent, at 5 µM) of the same compound?
Its inhibition is 36.4% and -12.2%.

Reference: PubChem BioAssay
